In PubChem BioAssay AID602393 (Broad Institute, 2012):
Screen size: about 350,000 compounds; about 7,000 (2%) were called active. What follows is part of a selection rich in actives, with near analogues and random picks from the rest. A number with no mark means an inactive call. No stated cut-off is given here; in the data, active means activation above about 40%; inconclusive means no clear call, values can overlap the other calls; inactive means below that.

Assay: raisers of Bmi1 knock-in reporter signal – mouse ES cells, Bmi1 luciferase knock-in, single point, esBAF inhibitor project, primary screen (AID 602393);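 further: 0% = median of the plate's neutral control wells and 100% = double that signal; a rise in the Bmi1 reporter signal indicates esBAF inhibition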
Conditions: 24 h, at 12.5 µM, hits give high values

Row | Structure (SMILES) | reporter increase
1 | N#Cc1cccc(-c2ccc([C@H]3[C@@H](CO)N4CCCCN(C(=O)Cc5cccnc5)C[C@@H]34)cc2)c1 | 0.128%
2 | COC(=O)C1=C(c2ccc(OCc3ccccc3)cc2)C[C@@H]2CC[C@H]1N2C(=O)NCc1cccc(F)c1 | 3.43%
3 | O=P(OC1=CCCCC1)(c1ccccc1)c1ccccc1 | -0.107%
4 | CN1CCN(C(=O)COc2ccc(C(C)(C)C)cc2Br)CC1 | 1.71%
5 | CN(C)C(=O)Oc1ccc2c(c1)O/C(=C\c1ccccc1)C2=O | 46.6% (active)
6 | COC(=O)[C@H]1[C@H](CO)[C@H]2Cn3c(cccc3=O)[C@H]2N1CC1CC1 | 0.469%
7 | O=C(NC1CCCCC1)N1Cc2cc(N3CCCCC3)ccc2-n2nncc2C1 | 5.49%
8 | COc1ccc2c(c1)NP(=S)(c1ccccc1)N2 (stereo not given) | 43.7% (active)
9 | S=C(NCCc1ccccc1)N1Cc2cc(N3CCOCC3)ccc2-n2nncc2C1 | 0.039%
10 | CN(C)C(=O)Oc1ccc(NC(=O)N2CCOCC2)cc1 | -0.475%
11 | O=C(O)[C@H]1[C@H](CO)[C@H]2Cn3c(ccc(-c4ccccc4F)c3=O)[C@@H]1N2C(=O)c1cccnc1 | -1.7%
12 | CSCCC(c1nnnn1C(C)(C)C)N1CCC(n2c(=O)[nH]c3ccccc32)CC1 (stereo not given) | -9.76%
13 | Cc1cc(C)c2c(c1)NP(=S)(c1ccccc1)N2 (stereo not given) | 7.37%
14 | CC(C)(C)c1ccc(OC(=O)N2CCCCC2)cc1 | 91.1% (active)
15 | C[C@H](CO)N1C[C@H](C)[C@H](CN(C)C(=O)Oc2ccc3ccccc3c2)OCc2cnnn2CCCC1=O | 2.57%
